Experimental data: PubChem BioAssay AID2289 (National Center for Advancing Translational Sciences (NCATS), 2010)
About 3,300 (0.97%) of roughly 340,000 compounds were called active. Another 9% or so got no clear call; they are omitted. Calls come from the whole dose curve; as a rule, active = well fitted inhibition curve with a large enough effect; inconclusive = small, poorly fitted or top-dose-only effect, or effect the other way; inactive = flat fitted curve, though single readings scatter. This is one part of the list.

Test: qHTS Assay for Modulators of miRNAs and/or Inhibitors of miR-21; note: nearly all actives have a fitted effect of over 55% in size
Details: HeLa miR-21-FLuc reporter, luciferase luminescence, 48 h; actives lower the signal
From the text: MLSCN Grant: 1 R21 NS059478-01 Assay Provider: Qihong Huang, The Wistar Institute NCGC Assay Overview: MicroRNAs (miRNAs) are endogenously encoded small (~20-25 nucleotides), nonprotein-coding RNAs that are involved in post-transcriptional repression of target messenger RNAs (mRNAs) (Le and Hannon, 2004). Estimated to be involved in the regulation of 30% of all protein-coding mRNAs (Filipowicz et al., 2008), miRNAs play a significant role in many biological processes including cellular differentiation and tissue development (Ghildiyal and Zamore, 2009).
NCGC Assay Protocol Summary: Reagents: HeLa cells stably expressing firefly luciferase (FLuc) under the control of a CMV promoter (upstream) and a miR-21 binding sequence directly downstream of the gene. These cells endogenously express miR-21. Control compounds used were compound C3 (provided by collaborator), N6-phenyladenosine (MP Biomedicals, 0215379625), and DMSO. Assay Summary: 6uL of HeLa miR-21-FLuc cells in assay buffer (DMEM, Invitrogen #21063-029; 10% FBS, HyClone #SH30071.03) were dispensed at 2000cells/well (3.3 x 10^5 cells/mL) into Greiner solid-white TC-treated 1536-well plates using a Multidrop Combi (Thermo Fisher Scientific). Plates were incubated for one hour at 37 degree Celsius, 95% humidity, 5% CO2. These assay plates were then treated with 23nL of compound or DMSO using a Kalypsys pin tool, which allows for delivery of a 24-point titration of each compound to the assay plate, with a final compound concentration ranging from approximately 40uM to 5pM. Assay plates were then incubated for 48 hours. After incubation, plates were allowed to come to RT for one hour prior to delivery of 3uL of 3X luciferase detection reagent. After a 15 minute incubation to allow for cell lysis, luciferase activity was measured using a ViewLux CCD imager (PerkinElmer), with an average exposure time of 2-12 seconds. Keywords: NIH Roadmap, MLPCN, MLSMR, qHTS, miR-21, microRNA, firefly luciferase, FLuc.
Potency is the fitted concentration of half-maximal effect.

| Structure (SMILES) | Potency |
| --- | --- |
| COc1ccc(-c2n[nH]c(=S)n2-c2ccc3c(c2)OCCO3)cc1OC | 16.5 µM (active) |
| c1ccc(CN2CCc3nc4ccccc4cc3C2)cc1 | 14.7 µM (active) |
| Cc1nc2ccc(NC(=O)C3COc4ccccc4O3)cc2s1 (stereo not given) | 7.36 µM (active) |
| O=C(Nc1nc2c(s1)CCCCCC2)Nc1ccc(F)cc1F | 0.329 µM (active) |
| Cc1cccc(N=Nc2ccc(N(C)C)cc2)c1 | 2.93 µM (active) |
| CN1C(=O)/C(=C/c2ccc(N3CCCCCC3)o2)C(=O)NC1=S | 0.826 µM (active) |
| Cc1ccc(NN=C2C(=O)OC(C)(C)OC2=O)c(C)c1 | 11.7 µM (active) |
| O=c1c2ccccc2nc(Cc2ccccc2)n1-c1ccccc1 | 5.85 µM (active) |
| Cc1nc(Cl)sc1C(=O)Nc1ccc2ccccc2c1 | 5.85 µM (active) |
| CN(C)C(=O)Oc1ccc2c(c1)O/C(=C\c1ccccc1)C2=O | 4.65 µM (active) |
| CCCCN1CC(O)=C(c2nc3ccccc3s2)C1=N | 6.56 µM (active) |
| COc1ccc(-c2cc(=NCC(=O)O)c3ccccc3o2)cc1 | 3.69 µM (active) |
| O=C(NCC(c1cccnc1)N1CCOCC1)Oc1ccccc1 (stereo not given) | 16.5 µM (active) |
| COc1ccccc1N=Nc1c(O)[nH]c(=S)[nH]c1=O | 13.1 µM (active) |
| Nc1nc(SCc2ccc(Cl)cc2Cl)n[nH]1 | 14.7 µM (active) |
| Cc1nc2ccc(NC(=O)c3ccc(Cl)s3)cc2s1 | 2.93 µM (active) |
| CCN(CC)C(=O)Oc1ccc2cc(Br)ccc2c1 | 11.7 µM (active) |
| CCCCn1c(O)c(/C(C)=N/NC(=O)Nc2ccccc2)c(=O)[nH]c1=O | 11.7 µM (active) |
| Cc1cnn(-c2cc(Oc3ccccc3)ncn2)c1 | 16.5 µM (active) |
| CN(CC(=O)N1CCc2ccccc21)S(=O)(=O)c1cccs1 | 5.85 µM (active) |
| O=C(Oc1ccc2cc(Br)ccc2c1)N1CCCCCC1 | 4.14 µM (active) |
| CC(C)(C)n1cc(C(=O)c2ccc3ccccc3c2O)cn1 | 0.233 µM (active) |
| Cn1cnc2cc(NC(=O)c3ccc(Cl)cc3)ccc21 | 1.85 µM (active) |
| O=C(c1cc(-c2cccc(Cl)c2)on1)N1CCOCC1 | 8.26 µM (active) |
| CCN(CC)c1ccc(/C=C2\C(=O)NC(=S)N(C)C2=O)o1 | 1.31 µM (active) |

| Structure (SMILES) | Potency |
| --- | --- |
| Cc1cccc(OCCn2c(=O)oc3ccc(C)cc32)c1 | 14.7 µM (active) |
| COc1ccc(CCN2CCCC(CN(C)C(=O)c3cc(C)oc3C)C2)cc1 (stereo not given) | 4.65 µM (active) |
| Cc1ccc(NC(=O)O/N=C/c2cccc([N+](=O)[O-])c2)cc1 | 16.5 µM (active) |
| COc1ccc(-c2cc(=NCCC(=O)O)c3cc(C)ccc3o2)cc1 | 0.656 µM (active) |
| Cc1cc(C(=O)Nc2ccc3c(c2)OCCO3)nn1C(C)(C)C | 5.85 µM (active) |
| Cc1ccc(-c2nc(N3CCOCC3)s[n+]2-c2ccccc2)cc1 | 5.21 µM (active) |
| BrCC1C[n+]2c(SCc3ccccc3)nc3sc4c(c3c2O1)CCCC4 (stereo not given) | 16.5 µM (active) |
| O=c1cc(-c2ccc(O)c(O)c2)oc2cc(O)cc(O)c12 | 3.29 µM (active) |
| CC(=O)Nc1ccccc1C(=O)OCC(=O)c1ccccc1Cl | 14.7 µM (active) |
| O=c1oc2ccccc2n1CCCOc1ccccc1 | 13.1 µM (active) |
| CC1CCc2c(sc3nc(CSc4n[nH]c(N)n4)[nH]c(=O)c23)C1 (stereo not given) | 16.5 µM (active) |
| COc1ccc2nc(NC3=NCCN3)sc2c1 | 1.65 µM (active) |
| Cc1ccc(-c2nn(Cc3ccccc3)cc2C=O)cc1 | 6.56 µM (active) |
| O=c1c2ccccc2[nH]c(=S)n1-c1ccc2c(c1)OCCO2 | 7.36 µM (active) |
| O=C(NNc1c(F)c(F)cc(F)c1F)c1cc2ccccc2oc1=O | 8.26 µM (active) |
| Cc1ccnc(SCc2nc3ccccc3s2)n1 | 7.36 µM (active) |
| COC(=O)C(O)(c1ccc(NC(=O)NC2CCCCC2)cc1)C(F)(F)F (stereo not given) | 8.26 µM (active) |
| Cc1ccc(-c2cc(NC(=O)c3ccccc3)on2)cc1 | 2.93 µM (active) |
| O=C(CSCc1ccccc1)Nc1ccc2c(c1)OCO2 | 5.21 µM (active) |
| Cc1cc(C(=O)Nc2ccccc2)nn1C(C)(C)C | 2.07 µM (active) |
| c1ccc(-c2nc(N3CCOCC3)s[n+]2-c2ccccc2)cc1 | 13.1 µM (active) |
| c1ccc2c(CN3CCCCCC3)c[nH]c2c1 | 2.93 µM (active) |
| COc1ccc(NC(=O)CCCn2c(=O)oc3ccccc32)cc1Cl | 9.27 µM (active) |
| Cn1nnc2cc(NC(=O)Nc3cccc(Cl)c3)ccc21 | 1.47 µM (active) |
| COc1ccc(CNC(=O)c2ccc(C(C)C)cc2)cc1 | 3.29 µM (active) |
